The supplement of paper PMC11001985

Each target was assayed with C#CCNC(=O)CCSSCCC(=O)NCCc1ccc(C=O)c(C=O)c1 (assay: lysine labeling ratio R10:1 (500 µM / 50 µM probe), SILAC-ABPP in living cells; higher = lower intrinsic lysine reactivity toward the probe, active = 2 or less). Details: HeLa; probe concentrations 500 vs 50 µM.
Outline: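 SILAC light and heavy living HeLa cells in PBS at room temperature were labelled with 50 µM or 500 µM of an alkyne-tagged, disulfide-linked lysine probe, with forward and reverse label swaps. Mixed lysates were clicked to biotin-azide, trypsin-digested, captured on neutravidin, DTT-released, alkylated and analysed by LC-MS/MS on a TIMS-TOF Pro. R is the filtered median high-probe/low-probe MS1 peptide ratio per lysine, then the median across forward and reverse replicates. Ratios are capped at 20.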

UniProt Q15149, sequence (Q15149 whole entry): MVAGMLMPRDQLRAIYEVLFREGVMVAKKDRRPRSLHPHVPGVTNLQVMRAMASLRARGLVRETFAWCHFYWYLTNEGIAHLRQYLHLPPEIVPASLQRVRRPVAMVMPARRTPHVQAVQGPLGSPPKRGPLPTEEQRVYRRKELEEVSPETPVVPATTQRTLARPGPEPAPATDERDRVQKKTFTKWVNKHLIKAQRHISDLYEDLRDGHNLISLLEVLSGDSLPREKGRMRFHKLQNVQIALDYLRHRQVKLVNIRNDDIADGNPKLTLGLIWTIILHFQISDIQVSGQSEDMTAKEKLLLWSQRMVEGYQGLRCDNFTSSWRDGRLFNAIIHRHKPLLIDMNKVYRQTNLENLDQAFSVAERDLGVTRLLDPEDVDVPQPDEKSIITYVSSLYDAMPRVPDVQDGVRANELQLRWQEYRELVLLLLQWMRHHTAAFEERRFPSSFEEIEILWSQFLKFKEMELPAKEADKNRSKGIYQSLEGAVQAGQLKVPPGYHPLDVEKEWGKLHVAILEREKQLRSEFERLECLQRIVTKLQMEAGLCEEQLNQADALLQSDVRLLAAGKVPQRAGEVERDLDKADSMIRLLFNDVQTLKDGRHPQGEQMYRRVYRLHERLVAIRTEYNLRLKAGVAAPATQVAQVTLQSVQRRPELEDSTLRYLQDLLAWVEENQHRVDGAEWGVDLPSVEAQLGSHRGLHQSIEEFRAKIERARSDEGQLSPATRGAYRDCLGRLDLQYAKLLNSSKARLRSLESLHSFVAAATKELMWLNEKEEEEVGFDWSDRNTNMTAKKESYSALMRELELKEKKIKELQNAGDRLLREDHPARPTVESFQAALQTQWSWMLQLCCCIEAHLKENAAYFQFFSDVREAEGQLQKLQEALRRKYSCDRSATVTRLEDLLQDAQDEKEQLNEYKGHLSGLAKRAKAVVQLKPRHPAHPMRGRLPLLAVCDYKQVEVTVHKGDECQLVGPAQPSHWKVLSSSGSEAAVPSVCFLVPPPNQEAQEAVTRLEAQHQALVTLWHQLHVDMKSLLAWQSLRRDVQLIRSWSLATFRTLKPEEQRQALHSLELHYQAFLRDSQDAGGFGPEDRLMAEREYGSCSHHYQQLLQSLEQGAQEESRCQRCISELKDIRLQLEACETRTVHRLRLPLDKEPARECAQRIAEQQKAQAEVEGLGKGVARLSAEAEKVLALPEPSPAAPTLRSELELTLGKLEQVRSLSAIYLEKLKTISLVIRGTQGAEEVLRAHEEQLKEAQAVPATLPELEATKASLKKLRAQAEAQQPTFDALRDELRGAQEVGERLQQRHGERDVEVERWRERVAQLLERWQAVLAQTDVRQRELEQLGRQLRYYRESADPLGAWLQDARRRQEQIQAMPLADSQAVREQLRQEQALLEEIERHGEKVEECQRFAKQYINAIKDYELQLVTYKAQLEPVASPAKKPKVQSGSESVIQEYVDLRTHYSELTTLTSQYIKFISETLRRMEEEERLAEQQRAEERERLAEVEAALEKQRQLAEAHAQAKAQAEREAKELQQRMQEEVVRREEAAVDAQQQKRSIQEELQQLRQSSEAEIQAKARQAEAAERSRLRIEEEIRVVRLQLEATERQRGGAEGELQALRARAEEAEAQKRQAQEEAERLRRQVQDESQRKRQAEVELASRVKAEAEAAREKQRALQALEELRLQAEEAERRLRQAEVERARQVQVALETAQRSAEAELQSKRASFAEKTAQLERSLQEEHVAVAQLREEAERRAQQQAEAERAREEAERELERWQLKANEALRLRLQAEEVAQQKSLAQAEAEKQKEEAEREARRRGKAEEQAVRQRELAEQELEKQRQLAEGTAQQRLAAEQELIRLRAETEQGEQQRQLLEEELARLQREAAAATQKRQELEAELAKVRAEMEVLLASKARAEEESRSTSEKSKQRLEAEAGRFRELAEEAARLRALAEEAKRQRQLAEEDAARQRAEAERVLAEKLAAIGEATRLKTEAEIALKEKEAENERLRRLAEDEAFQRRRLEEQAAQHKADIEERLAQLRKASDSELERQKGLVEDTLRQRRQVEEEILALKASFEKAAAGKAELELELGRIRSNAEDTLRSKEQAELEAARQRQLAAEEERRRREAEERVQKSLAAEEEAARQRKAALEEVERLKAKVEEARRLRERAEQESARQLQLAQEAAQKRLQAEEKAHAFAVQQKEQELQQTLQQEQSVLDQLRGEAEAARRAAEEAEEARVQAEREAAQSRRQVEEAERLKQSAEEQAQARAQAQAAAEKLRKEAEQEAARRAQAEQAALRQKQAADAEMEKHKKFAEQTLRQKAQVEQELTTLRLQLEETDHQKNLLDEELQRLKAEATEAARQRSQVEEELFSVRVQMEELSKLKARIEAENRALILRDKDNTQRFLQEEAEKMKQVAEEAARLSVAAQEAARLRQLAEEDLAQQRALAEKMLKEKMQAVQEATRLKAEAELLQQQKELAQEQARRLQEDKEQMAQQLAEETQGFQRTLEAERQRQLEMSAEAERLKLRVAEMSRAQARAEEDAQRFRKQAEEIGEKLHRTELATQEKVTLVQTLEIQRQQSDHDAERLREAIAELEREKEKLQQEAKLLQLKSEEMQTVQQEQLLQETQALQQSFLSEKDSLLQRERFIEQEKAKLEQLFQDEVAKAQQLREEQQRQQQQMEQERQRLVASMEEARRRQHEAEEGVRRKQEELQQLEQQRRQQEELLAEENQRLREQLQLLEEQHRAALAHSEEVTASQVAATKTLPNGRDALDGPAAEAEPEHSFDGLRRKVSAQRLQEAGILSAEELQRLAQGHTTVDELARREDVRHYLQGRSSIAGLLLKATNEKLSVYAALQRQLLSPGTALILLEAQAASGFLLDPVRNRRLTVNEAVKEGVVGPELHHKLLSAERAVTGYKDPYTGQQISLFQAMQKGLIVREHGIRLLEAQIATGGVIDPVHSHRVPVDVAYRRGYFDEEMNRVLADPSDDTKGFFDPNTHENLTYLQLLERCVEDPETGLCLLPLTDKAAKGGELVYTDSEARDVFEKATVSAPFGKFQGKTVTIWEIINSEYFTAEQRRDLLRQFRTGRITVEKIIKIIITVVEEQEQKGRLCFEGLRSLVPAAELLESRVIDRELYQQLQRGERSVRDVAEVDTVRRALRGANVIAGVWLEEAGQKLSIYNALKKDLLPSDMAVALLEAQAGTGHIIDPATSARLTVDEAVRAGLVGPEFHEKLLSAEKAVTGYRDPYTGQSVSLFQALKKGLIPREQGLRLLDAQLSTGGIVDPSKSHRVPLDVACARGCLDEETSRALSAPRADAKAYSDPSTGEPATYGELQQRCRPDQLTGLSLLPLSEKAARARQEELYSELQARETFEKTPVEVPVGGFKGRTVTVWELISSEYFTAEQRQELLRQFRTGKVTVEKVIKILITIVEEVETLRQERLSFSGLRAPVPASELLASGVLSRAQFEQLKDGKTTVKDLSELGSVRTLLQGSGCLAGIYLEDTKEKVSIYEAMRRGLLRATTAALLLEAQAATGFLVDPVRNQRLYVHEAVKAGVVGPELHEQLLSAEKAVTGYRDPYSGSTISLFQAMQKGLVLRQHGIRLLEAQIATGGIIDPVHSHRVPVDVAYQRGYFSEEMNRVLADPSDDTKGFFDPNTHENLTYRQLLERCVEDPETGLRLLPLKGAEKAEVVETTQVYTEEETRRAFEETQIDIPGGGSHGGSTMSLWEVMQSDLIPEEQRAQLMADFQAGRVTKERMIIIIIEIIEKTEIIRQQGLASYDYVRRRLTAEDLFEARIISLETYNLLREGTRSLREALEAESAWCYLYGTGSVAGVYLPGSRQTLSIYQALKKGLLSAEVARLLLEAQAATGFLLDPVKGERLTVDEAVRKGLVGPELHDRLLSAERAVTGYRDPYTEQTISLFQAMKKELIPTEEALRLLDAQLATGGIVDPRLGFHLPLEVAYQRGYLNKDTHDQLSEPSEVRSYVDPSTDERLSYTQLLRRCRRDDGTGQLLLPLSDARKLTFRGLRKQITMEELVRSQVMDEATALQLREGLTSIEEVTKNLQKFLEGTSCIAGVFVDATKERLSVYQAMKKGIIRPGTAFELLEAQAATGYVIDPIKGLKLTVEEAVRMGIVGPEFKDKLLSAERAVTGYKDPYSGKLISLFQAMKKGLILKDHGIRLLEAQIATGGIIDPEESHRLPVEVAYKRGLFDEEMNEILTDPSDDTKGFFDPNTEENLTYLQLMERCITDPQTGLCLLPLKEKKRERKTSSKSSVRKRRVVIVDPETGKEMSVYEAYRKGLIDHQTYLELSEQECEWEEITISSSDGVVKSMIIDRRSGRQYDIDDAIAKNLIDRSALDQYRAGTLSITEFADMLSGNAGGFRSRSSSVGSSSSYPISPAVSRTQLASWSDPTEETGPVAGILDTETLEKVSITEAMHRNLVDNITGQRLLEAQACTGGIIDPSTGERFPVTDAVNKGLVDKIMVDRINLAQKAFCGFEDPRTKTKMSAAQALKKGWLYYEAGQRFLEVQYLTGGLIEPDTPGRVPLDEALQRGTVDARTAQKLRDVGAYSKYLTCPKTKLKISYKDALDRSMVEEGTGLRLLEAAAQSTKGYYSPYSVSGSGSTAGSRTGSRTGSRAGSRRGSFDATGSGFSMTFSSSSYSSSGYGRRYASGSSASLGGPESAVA
UniProt O00560, sequence (O00560 whole entry): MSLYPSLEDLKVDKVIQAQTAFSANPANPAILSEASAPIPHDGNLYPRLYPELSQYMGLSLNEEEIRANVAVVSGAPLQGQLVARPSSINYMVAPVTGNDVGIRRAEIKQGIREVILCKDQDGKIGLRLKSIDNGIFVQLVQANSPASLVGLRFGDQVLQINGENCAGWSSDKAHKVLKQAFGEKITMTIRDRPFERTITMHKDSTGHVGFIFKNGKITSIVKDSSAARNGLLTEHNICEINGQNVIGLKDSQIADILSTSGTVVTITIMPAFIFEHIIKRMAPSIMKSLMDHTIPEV
UniProt P63218, sequence (P63218 whole entry): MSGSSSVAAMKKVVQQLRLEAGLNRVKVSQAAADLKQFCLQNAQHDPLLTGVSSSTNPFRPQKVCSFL
UniProt P02656, sequence (P02656 whole entry): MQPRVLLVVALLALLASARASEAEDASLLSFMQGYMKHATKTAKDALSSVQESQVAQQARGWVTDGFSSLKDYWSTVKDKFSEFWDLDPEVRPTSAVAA

Row | Target | lysine labeling ratio R10:1
1 | RPS19 (lysine site: K143) (UniProt P39019) | 1.75 (active)
2 | UniProt P14618 (lysine site: K247) | 3 (inactive)
3 | APOC3 (lysine site: K44) (UniProt P02656) | 3.68 (inactive)
4 | UniProt P62899 (lysine site: K70) | 12.9 (inactive)
5 | ENG (lysine site: K513) (UniProt P17813) | 4.09 (inactive)
6 | UniProt P63218 (lysine site: K12) | 5.18 (inactive)
7 | SDCBP (lysine site: K223) (UniProt O00560) | 2.46 (inactive)
8 | CD58 (lysine site: K78) (UniProt P19256) | 8.22 (inactive)
9 | GAPDH (lysine site: K194) (UniProt P04406) | 6.75 (inactive)
10 | UniProt P26639 (lysine site: K213) | 0.782 (active)
11 | SERPINH1 (lysine site: K410) (UniProt P50454) | 4.84 (inactive)
12 | HSPE1 (lysine site: K8) (UniProt P61604) | 4.22 (inactive)
13 | FLNB (lysine site: K1221) (UniProt O75369) | 3.74 (inactive)
14 | RALA (lysine site: K159) (UniProt P11233) | 0.885 (active)
15 | UniProt Q68BL7 (lysine site: K168) | 1.12 (active)
16 | UniProt Q15149 (lysine site: K2025) | 4.19 (inactive)
17 | PA2G4 (lysine site: K376) (UniProt Q9UQ80) | 1.5 (active)
18 | UniProt Q15149 (lysine site: K2706) | 3.69 (inactive)
19 | HSP90B1 (lysine site: K633) (UniProt P14625) | 3.03 (inactive)
20 | LMO7 (lysine site: K1455) (UniProt Q8WWI1) | 1.37 (active)

Row | Target | lysine labeling ratio R10:1
21 | TSPAN6 (lysine site: K146) (UniProt O43657) | 1.28 (active)
22 | SEMA3C (lysine site: K416) (UniProt Q99985) | 2.36 (inactive)
23 | PDIA3 (lysine site: K104) (UniProt P30101) | 1.07 (active)
24 | EDIL3 (lysine site: K429) (UniProt O43854) | 1.21 (active)
25 | LMO7 (lysine site: K1264) (UniProt Q8WWI1) | 4.64 (inactive)
26 | PPT1 (lysine site: K174) (UniProt P50897) | 1.29 (active)
27 | HSPD1 (lysine site: K31) (UniProt P10809) | 4.2 (inactive)
28 | FLNA (lysine site: K1491) (UniProt P21333) | 2.1 (inactive)
29 | UniProt O95084 (lysine site: K189) | 2.74 (inactive)
30 | EZR (lysine site: K64) (UniProt P15311) | 0.907 (active)
31 | CAPZB (lysine site: K95) (UniProt P47756) | 3.24 (inactive)
32 | FZD1 (lysine site: K273) (UniProt Q9UP38) | 4.28 (inactive)
33 | FLNA (lysine site: K1071) (UniProt P21333) | 3.76 (inactive)
34 | EZR (lysine site: K143) (UniProt P15311) | 2.46 (inactive)
35 | PTPRF (lysine site: K204) (UniProt P10586) | 4.93 (inactive)
36 | ENG (lysine site: K291) (UniProt P17813) | 5.59 (inactive)
37 | SEMA3C (lysine site: K106) (UniProt Q99985) | 0.653 (active)
38 | UniProt P02533 (lysine site: K293) | 2.74 (inactive)
39 | MYH9 (lysine site: K1754) (UniProt P35579) | 3.66 (inactive)
40 | ACTR3 (lysine site: K348) (UniProt P61158) | 1.4 (active)
